Drawing on the OligoGym collection, this text covers sensor-assay potency score (higher = more potent) for 38 sequences.
Also: reference of the scale not given here.

In one assay the target is NXF5. The experiment in a line: pooled miR-30 sensor sort-seq; sequence = guide strand. The note with it: shRNA.
On to TTACATAGGCAGACTGGTCCGA, for which the sensor-assay potency score (higher = more potent) is 0.61.

As to TTCGTGGACATTTTGTGTGCTT, the sensor-assay potency score (higher = more potent) is -0.318.

ATTTCTTTCAGTGATCTTCAGG showed a sensor-assay potency score (higher = more potent) of -1.08.

The target of another assay is OAS3. The assay is described as above. The settings on record: shRNA.
The sequence TTCTCTACGAACTCCTTCCGCG yielded a sensor-assay potency score (higher = more potent) of -0.635.

TTCAGAATCACAGCCACCCTTG: the sensor-assay potency score (higher = more potent) is -0.336.

Consider TTGTAGTCCGTGAAGCAGTTGA, for which the sensor-assay potency score (higher = more potent) was -0.0592.

TTGACCGTCCAGTAGACACAGA registered a sensor-assay potency score (higher = more potent) of -0.525.

In turn, TTCAACATCACAGCCATCCCTT came in with a sensor-assay potency score (higher = more potent) of -0.469.

In turn, TAGACTTGAGAGCTGGGCCTGG displayed a sensor-assay potency score (higher = more potent) of -0.478.

TGTAGCTCTGTGAAGCAGGTGG had a sensor-assay potency score (higher = more potent) of 0.189.

TAGGCTGAAAGCATCCTTCTTA: the sensor-assay potency score (higher = more potent) was found to be 0.0263.

Sequence TTTGGTGCCAGAACTGAGCTGC displayed a sensor-assay potency score (higher = more potent) of 0.736.

Sequence TACCAGTGCTTCACCAGCCGGA gave a sensor-assay potency score (higher = more potent) of -0.364.

For TTTGTTCTGAGCCGCAACCTGG, the sensor-assay potency score (higher = more potent) was -1.14.

In turn, TTGAACTGGGAGTCCTTCCCGC registered a sensor-assay potency score (higher = more potent) of -0.289.

For the next assay, the target named is OCA2. Described as above. The settings on record: shRNA.
On to TTCAGTTCAACAATCTCACTGG, for which the sensor-assay potency score (higher = more potent) came out at 0.691.

Regarding TTTTCTTCTTCAAACAGTGGGG, the sensor-assay potency score (higher = more potent) is -0.306.

With TAACACATCCCAACAGTGCAGG, the sensor-assay potency score (higher = more potent) was -0.397.

In turn, TTGTTCTCCAACATATTCTATT displayed a sensor-assay potency score (higher = more potent) of -1.21.

For TTGAGCACCTCACACAACCTTA, the sensor-assay potency score (higher = more potent) was -0.642.

Take AACAGTGCAGGACACAACCATC: the sensor-assay potency score (higher = more potent) was -1.7.

The sequence TTGTCTTGGATCAAGGTTGAGC registered a sensor-assay potency score (higher = more potent) of -0.397.

For the sequence TTTGTGAAGATCACTTCTGCAA, the sensor-assay potency score (higher = more potent) came to 0.623.

TAGCAGGTATCTTCGCTCCCAG registered a sensor-assay potency score (higher = more potent) of -0.952.

Turning to TTATAAAGCTTTCTGTTCCAGT, the sensor-assay potency score (higher = more potent) is -0.265.

Regarding TTTGTTCTCCAACATATTCTAT, the sensor-assay potency score (higher = more potent) was -1.25.

The target of another assay is OCLM. The description is as above. The note with it: shRNA.
With TCTGCTAAGGTAAATCTTTAAC, the sensor-assay potency score (higher = more potent) is -1.77.

The sequence ACTAATGTGTCTGCTAAGGTAA gave a sensor-assay potency score (higher = more potent) of -1.12.

For TTAAATAGAAGAGTATACTAAT, the sensor-assay potency score (higher = more potent) was -0.462.

With AAAGAATACCAGGATAGCCATA, the sensor-assay potency score (higher = more potent) is -1.76.

With ATAGAAGAGTATACTAATGTGT, the sensor-assay potency score (higher = more potent) was -0.144.

Sequence AAGAGTATACTAATGTGTCTGC registered a sensor-assay potency score (higher = more potent) of 0.0499.

Consider TACTAATGTGTCTGCTAAGGTA, for which the sensor-assay potency score (higher = more potent) is -0.482.

Sequence TATACTAATGTGTCTGCTAAGG had a sensor-assay potency score (higher = more potent) of -1.53.

AATACCACTCTTATAAAGGATT displayed a sensor-assay potency score (higher = more potent) of -1.36.

On to TTTAAATAGAAGAGTATACTAA, for which the sensor-assay potency score (higher = more potent) was -0.591.

Consider TAATACCACTCTTATAAAGGAT, for which the sensor-assay potency score (higher = more potent) was -0.68.

For TAGAAGAGTATACTAATGTGTC, the sensor-assay potency score (higher = more potent) was -0.0959.
